# PubChem BioAssay AID2284072 (EPA ToxCast)
# Activity calls are given as the source filed them. How the source made its calls: active means hit-call score of the fitted dose curve at least 0.9, where 1 is the maximum; inactive means score below 0.9.
# Target: human CK2 (alpha1/alpha2/beta) Other Protein Kinase, CSNK2A1 (gene 1457) (UniProt P68400)
# Assay: ERF_TW_ENZ_hCSNK2A1: Eurofins (ERF) Enzymatic Radiometric [10 uM ATP] Assay for human CK2 (alpha1/alpha2/beta) Other Protein Kinase
# Experimental: ERF_TW_ENZ_hCSNK2A1 is a biochemical, single-readout assay that uses extracted gene-proteins in a cell-free assay. Measurements were taken 0.5 hour after chemical dosing in a 96-well plate. See CK2 (alpha1/alpha2/beta) Human Other Protein Kinase Enzymatic Radiometric Assay [10 uM ATP], Panlabs.ERF_TW_ENZ_hCSNK2A1 is an assay component calculated from the ERF_TW_ENZ_hCSNK2A1 assay. It is designed to measure enzyme activity using a type of enzyme reporter as detected by scintillation counting with radiometry technology.Data from the assay component ERF_TW_ENZ_hCSNK2A1 was analyzed at the assay endpoint, ERF_TW_ENZ_hCSNK2A1, in the positive analysis fitting direction relative to DMSO as the negative control and baseline of activity. Using a type of enzyme reporter, loss-of-signal activity can be used to understand changes in enzymatic activity as they relate to gene CSNK2A1. To generalize the intended target to other relatable targets, this assay endpoint is annotated to the kinase intended target family, where the subfamily is serine/threonine kinase.
# CK2a1(h) is incubated with 20mM HEPES pH7.4, 0.15M NaCl, 0.1mM EDTA, 5mM DTT, 0.1% Triton X-100, 165 uM […], 10 mM MgAcetate and [gamma-33P-ATP] (specific activity and concentration as required). The reaction is 17 initiated by the addition of the Mg/ATP mix. […]
# human CK2 (alpha1/alpha2/beta) Other Protein Kinase, CSNK2A1 (gene 1457), sequence (P68400 whole entry, looked up): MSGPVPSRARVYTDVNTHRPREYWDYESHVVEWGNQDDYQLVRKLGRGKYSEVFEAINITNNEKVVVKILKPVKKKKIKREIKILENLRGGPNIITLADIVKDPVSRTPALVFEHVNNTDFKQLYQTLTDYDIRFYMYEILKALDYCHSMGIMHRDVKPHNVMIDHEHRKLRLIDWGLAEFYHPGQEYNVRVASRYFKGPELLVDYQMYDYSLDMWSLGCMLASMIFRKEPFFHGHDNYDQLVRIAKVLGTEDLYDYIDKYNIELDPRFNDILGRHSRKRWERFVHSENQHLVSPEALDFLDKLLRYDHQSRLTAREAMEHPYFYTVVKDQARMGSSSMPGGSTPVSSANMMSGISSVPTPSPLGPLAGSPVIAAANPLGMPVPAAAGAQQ
row,Compound,AC50
1,O=C(/C=C/c1ccc(O)cc1)CC(=O)/C=C/c1ccc(O)cc1,2.25 µM (active)
